Laboratory results reported in the supplement of paper PMC10849652.
The full data set covers some 7,900 targets. This sample favours those with a hit. About 0.6% of all pairs of compound and target were hits. Values without a mark were called inactive.

How the values were obtained:
Assay in all cases: log2 fold change, soluble protein after heating vs DMSO (PISA); higher = thermal stabilisation; K562 cells, 10 uM, 30 min; active = over 0.2 and 3.5 SD of the protein, either way, in both replicates (recomputed)
[1] = compound: NC(=O)Nc1cc(-c2cccc(F)c2)sc1C(=O)N[C@H]1CCCNC1
Outline: (§1)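 K562 cells at 2×10^6 cells/mL were treated for 30 min with 10 μM compound, and aliquots were heated for 3 min over 48°C-58°C before pooling. Extraction used PBS with 0.5% NP-40 at 4°C, and soluble protein was the supernatant after 21,000xg for 90 min, measured by TMTpro 16plex LC-MS/MS with channel sums equalised. Thermal stability values, relative to control samples and from duplicates, are log2 fold changes.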

[2] = compound: NC(=O)c1cnc(N[C@@H]2CCCC[C@@H]2N)nc1Nc1cccc(-n2nccn2)c1
Outline: as §1

[3] = compound: NC1(c2ccc(-c3nc4ccn5c(=O)[nH]nc5c4cc3-c3ccccc3)cc2)CCC1
Outline: as §1

[4] = compound: NCC(=O)Nc1ccc(-n2nc(C(F)(F)F)cc2-c2ccc3c(ccc4ccccc43)c2)cc1
Outline: as §1

entinostat = compound: Nc1ccccc1NC(=O)c1ccc(CNC(=O)OCc2cccnc2)cc1 [entinostat]
Outline: as §1

citarinostat = compound: O=C(CCCCCCNC(=O)c1cnc(N(c2ccccc2)c2ccccc2Cl)nc1)NO [citarinostat]
Outline: as §1

silmitasertib = compound: O=C(O)c1ccc2c(c1)nc(Nc1cccc(Cl)c1)c1ccncc12 [silmitasertib]
Outline: as §1

[5] = compound: O=C1NC(=O)C(c2cnc3ccccn23)=C1c1cn2c3c(cc(F)cc13)CN(C(=O)N1CCCCC1)CC2
Outline: as §1

[6] = compound: c1cc(OCCN2CCCCC2)cc(-c2n[nH]c3ccc(-c4nnc[nH]4)cc23)c1
Outline: as §1

vorinostat = compound: O=C(CCCCCCC(=O)Nc1ccccc1)NO [vorinostat]
Outline: as §1

Sequence of UniProt Q15746 (Q15746 whole entry, looked up): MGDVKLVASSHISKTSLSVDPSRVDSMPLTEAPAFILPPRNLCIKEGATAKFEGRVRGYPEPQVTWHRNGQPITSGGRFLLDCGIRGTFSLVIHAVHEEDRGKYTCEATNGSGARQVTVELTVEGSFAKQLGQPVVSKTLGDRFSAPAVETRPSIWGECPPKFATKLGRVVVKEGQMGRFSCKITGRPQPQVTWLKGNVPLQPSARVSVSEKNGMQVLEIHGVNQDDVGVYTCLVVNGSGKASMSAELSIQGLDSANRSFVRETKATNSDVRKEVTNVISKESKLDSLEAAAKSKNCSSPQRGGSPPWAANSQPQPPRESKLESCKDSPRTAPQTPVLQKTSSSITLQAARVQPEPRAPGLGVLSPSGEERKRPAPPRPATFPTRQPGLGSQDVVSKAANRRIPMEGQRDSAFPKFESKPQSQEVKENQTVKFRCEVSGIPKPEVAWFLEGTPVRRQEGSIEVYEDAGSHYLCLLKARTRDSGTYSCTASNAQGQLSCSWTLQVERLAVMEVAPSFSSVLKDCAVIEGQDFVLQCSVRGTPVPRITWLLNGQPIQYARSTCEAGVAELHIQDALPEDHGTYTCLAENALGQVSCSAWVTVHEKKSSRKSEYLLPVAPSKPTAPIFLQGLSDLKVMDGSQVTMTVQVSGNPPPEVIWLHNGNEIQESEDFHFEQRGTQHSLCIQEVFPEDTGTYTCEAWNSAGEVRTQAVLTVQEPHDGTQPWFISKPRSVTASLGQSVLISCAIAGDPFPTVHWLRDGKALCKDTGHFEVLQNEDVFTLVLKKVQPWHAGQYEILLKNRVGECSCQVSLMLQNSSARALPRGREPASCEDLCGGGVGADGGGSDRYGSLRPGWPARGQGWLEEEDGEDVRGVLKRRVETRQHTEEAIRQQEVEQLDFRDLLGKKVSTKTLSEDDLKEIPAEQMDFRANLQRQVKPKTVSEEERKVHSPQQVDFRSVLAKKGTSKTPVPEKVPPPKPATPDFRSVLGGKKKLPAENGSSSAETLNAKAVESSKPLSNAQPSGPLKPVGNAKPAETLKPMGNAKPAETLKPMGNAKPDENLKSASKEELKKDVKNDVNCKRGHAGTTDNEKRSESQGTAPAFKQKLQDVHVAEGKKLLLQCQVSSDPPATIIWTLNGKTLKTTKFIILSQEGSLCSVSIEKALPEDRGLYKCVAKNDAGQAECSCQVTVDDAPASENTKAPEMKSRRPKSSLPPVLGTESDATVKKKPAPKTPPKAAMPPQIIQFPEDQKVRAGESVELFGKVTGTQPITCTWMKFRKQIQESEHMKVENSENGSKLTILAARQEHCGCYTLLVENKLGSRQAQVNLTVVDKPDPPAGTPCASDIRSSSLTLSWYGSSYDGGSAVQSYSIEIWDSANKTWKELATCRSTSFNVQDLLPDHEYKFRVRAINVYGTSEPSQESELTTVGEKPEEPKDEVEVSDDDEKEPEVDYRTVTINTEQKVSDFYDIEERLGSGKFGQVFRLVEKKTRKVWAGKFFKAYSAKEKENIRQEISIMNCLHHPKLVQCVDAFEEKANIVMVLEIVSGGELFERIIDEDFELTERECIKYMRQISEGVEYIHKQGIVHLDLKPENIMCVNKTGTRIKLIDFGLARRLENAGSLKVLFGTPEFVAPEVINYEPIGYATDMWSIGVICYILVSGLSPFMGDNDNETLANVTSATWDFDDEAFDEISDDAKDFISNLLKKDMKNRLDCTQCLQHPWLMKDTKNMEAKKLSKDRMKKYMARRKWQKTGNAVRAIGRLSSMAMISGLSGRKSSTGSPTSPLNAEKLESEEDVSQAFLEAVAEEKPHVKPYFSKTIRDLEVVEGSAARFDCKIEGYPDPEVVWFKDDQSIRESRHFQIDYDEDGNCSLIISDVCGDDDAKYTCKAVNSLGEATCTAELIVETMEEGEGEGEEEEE
Sequence of UniProt P0C024 (P0C024 whole entry, looked up): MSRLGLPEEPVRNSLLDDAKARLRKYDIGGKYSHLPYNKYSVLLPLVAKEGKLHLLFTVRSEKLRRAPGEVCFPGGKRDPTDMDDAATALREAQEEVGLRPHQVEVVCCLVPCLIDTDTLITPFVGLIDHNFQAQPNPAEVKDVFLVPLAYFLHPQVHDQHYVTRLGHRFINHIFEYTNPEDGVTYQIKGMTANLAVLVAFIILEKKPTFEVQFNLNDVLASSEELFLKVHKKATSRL
Sequence of UniProt Q9Y2A7 (Q9Y2A7 whole entry, looked up): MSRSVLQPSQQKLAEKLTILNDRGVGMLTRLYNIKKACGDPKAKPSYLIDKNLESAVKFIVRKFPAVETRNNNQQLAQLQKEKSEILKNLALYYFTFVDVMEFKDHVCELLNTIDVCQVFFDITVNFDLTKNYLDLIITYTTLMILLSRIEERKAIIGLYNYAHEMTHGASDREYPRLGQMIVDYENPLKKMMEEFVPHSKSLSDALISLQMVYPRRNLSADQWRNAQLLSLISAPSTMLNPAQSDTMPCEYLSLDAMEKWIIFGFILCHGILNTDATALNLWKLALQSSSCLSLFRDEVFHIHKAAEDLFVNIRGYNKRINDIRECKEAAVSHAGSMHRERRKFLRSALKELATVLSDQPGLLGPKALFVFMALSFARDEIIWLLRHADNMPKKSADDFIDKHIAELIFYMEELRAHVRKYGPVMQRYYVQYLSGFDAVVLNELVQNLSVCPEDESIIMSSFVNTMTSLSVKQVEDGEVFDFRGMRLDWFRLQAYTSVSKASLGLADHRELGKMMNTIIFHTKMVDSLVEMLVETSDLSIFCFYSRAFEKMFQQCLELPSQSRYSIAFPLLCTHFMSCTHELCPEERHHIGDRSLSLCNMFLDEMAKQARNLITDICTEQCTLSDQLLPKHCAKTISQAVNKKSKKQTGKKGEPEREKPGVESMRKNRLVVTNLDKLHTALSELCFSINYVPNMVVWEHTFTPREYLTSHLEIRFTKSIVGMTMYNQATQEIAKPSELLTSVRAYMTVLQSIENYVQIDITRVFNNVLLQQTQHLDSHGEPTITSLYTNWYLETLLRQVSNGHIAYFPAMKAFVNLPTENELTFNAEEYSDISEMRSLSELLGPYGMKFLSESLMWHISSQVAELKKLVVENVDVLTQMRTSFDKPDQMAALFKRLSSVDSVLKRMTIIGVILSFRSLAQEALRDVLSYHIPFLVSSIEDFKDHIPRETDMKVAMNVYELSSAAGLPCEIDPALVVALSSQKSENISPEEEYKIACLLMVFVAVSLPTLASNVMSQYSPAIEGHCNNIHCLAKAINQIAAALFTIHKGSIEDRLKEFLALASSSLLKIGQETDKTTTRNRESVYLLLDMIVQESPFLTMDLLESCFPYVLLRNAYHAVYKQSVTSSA
Sequence of UniProt Q86UD1 (Q86UD1 whole entry, looked up): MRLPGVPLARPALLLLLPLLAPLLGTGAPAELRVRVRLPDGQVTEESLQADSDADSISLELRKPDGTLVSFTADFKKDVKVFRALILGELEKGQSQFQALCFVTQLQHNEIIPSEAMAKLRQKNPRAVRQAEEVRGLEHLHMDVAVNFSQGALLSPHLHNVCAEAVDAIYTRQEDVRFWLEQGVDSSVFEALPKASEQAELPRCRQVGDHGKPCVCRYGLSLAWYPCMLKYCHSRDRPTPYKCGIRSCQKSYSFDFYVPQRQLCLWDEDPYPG
Sequence of UniProt Q8WZ82 (Q8WZ82 whole entry, looked up): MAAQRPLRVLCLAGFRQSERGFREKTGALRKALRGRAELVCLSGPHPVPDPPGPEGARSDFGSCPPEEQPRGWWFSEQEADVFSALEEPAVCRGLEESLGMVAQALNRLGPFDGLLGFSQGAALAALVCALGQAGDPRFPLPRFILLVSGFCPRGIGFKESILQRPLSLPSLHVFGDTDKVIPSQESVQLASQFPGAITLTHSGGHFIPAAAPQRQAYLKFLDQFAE
Sequence of UniProt P53370 (P53370 whole entry, looked up): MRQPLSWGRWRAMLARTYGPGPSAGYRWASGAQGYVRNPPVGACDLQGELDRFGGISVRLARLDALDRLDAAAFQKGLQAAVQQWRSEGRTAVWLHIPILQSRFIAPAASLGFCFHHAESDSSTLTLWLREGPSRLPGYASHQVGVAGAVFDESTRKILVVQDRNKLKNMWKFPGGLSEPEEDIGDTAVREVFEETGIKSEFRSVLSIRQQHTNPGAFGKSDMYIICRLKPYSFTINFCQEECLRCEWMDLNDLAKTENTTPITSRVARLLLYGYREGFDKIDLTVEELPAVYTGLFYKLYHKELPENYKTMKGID
Sequence of UniProt O00567 (O00567 whole entry, looked up): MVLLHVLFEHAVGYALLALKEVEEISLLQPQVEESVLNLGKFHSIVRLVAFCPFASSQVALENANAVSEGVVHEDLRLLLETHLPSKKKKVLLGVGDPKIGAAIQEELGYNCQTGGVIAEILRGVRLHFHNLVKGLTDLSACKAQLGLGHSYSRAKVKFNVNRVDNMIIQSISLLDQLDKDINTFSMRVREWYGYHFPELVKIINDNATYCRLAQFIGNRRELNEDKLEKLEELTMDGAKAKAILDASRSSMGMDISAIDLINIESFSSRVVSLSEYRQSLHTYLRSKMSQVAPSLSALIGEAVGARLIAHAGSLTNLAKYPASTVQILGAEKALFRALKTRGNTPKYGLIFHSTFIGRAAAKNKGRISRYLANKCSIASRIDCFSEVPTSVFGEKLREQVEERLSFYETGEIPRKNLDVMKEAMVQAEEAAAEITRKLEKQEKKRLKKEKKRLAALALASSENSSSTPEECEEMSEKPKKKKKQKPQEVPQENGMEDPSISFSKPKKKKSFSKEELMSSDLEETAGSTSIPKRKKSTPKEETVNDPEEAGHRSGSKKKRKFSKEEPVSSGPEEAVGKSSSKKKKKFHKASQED
Sequence of UniProt P15559 (P15559 whole entry, looked up): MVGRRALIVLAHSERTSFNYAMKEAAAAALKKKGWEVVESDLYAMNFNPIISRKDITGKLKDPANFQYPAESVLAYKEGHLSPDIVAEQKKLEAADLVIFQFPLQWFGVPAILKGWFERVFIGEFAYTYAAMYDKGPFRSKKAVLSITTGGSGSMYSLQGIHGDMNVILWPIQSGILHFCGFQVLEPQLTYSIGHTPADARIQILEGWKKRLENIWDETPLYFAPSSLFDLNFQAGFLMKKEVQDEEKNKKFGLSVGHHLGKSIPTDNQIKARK

Target | log2 fold change [1] | log2 fold change [2] | log2 fold change [3] | log2 fold change [4] | log2 fold change (entinostat) | log2 fold change (citarinostat) | log2 fold change (silmitasertib) | log2 fold change [5] | log2 fold change [6] | log2 fold change (vorinostat)
MRPS21 (UniProt P82921) | -0.009 | 0.137 | -0.003 | 0.095 | -0.004 | 0.07 | -0.156 | 0.024 | -0.05 | –
NPC1L1 (UniProt Q9UHC9) | 0.011 | -0.038 | -0.104 | -0.024 | -0.011 | 0.036 | -0.028 | – | 0.054 | –
NOP56 (UniProt O00567) | 0.162 | 0.14 | 0.197 | 0.103 | -0.084 | -0.058 | 0.096 | 0.09 | -0.156 | 0.014
MPHOSPH10 (UniProt O00566) | 0.089 | 0.016 | 0.186 | 0.064 | 0.017 | 0.062 | 0.112 | 0.067 | -0.169 | 0.045
NDFIP1 (UniProt Q9BT67) | 0.104 | -0.16 | -0.029 | -0.249 | -0.291 | 0.025 | 0.27 | 0.352 | 0.007 | -0.051
MTFR1L (UniProt Q9H019) | -0.069 | -0.079 | – | -0.005 | 0.069 | – | – | -0.014 | – | 0.356
NCKAP1 isoform 2 (UniProt Q9Y2A7) | 0.066 | -0.009 | -0.12 | -0.025 | 0.024 | 0.015 | -0.029 | -0.055 | 0.046 | 0.063
MITF (UniProt O75030) | -0.023 | 0.021 | -0.11 | 0.302 | -0.048 | 0.083 | 0.071 | – | -0.022 | 0.2
NQO1 (UniProt P15559) | -0.032 | 0.039 | -0.018 | -0.034 | -0.013 | 0.009 | -0.058 | -0.149 | 0.068 | -0.024
NAT14 (UniProt Q8WUY8) | 0.038 | -0.135 | -0.108 | -0.33 | -0.033 | 0.04 | 0 | -0.037 | -0.108 | –
OGFR (UniProt Q9NZT2) | 0.049 | -0.198 | 0.015 | 0.068 | -0.02 | 0.121 | 0.003 | -0.019 | -0.092 | 0.096
NCK1 (UniProt P16333) | -0.118 | -0.247 | -0.056 | -0.112 | 0.085 | – | 0.077 | -0.194 | – | –
NIPSNAP2 (UniProt C9J7B1) | -0.009 | 0.175 | -0.017 | – | 0.148 | – | 0.019 | – | – | –
NA, A0A494C071 | – | -0.484 | -0.407 | -0.153 | – | 0.023 | 0.212 | -0.022 | -0.086 | 0
NA, A0A2R8Y3M9 | -0.104 | -0.17 | – | – | -0.011 | – | – | – | – | 0.372
MYLK (UniProt Q15746) | -0.063 | – | -0.064 | -0.21 | -0.081 | -0.089 | 0.175 | – | 0.204 | -0.059
MLH1 (UniProt P40692) | – | 0.058 | -0.102 | – | – | – | -0.017 | -0.098 | – | -0.042
NELFCD (UniProt Q8IXH7) | – | -0.005 | – | -0.321 | – | – | – | -0.12 | – | 0.234
NAP1L1 (UniProt B7Z9C2) | – | -0.124 | 0.028 | 0.064 | – | 0.068 | 0.001 | – | 0.179 | 0.23
MYO19 (UniProt Q96H55) | – | -0.112 | – | 0.051 | – | – | – | 0.232 | – | 0.029
ORC3 (UniProt Q9UBD5) | – | 0.067 | – | – | – | 0.032 | – | – | -0.195 | –
NKTR (UniProt P30414) | – | – | 0.074 | – | – | – | -0.023 | – | – | –
MON1A (UniProt Q86VX9) | 0.016 | – | 0.001 | – | -0.005 | 0.161 | -0.157 | -0.013 | -0.275 | 0.017
P4HA2 (UniProt O15460) | -0.034 | – | -0.129 | 0.063 | -0.104 | -0.019 | 0.025 | 0.201 | -0.021 | -0.047
MYSM1 (UniProt Q5VVJ2) | -0.205 | – | – | – | 0.237 | 0.564 | – | – | 0.174 | –
OGFOD2 (UniProt Q6N063) | – | 0.005 | -0.151 | -0.012 | – | 0.036 | 0.097 | -0.073 | -0.012 | -0.313

Target | log2 fold change [1] | log2 fold change [2] | log2 fold change [3] | log2 fold change [4] | log2 fold change (entinostat) | log2 fold change (citarinostat) | log2 fold change (silmitasertib) | log2 fold change [5] | log2 fold change [6] | log2 fold change (vorinostat)
NA, A0A1W2PSA9 | – | 0.004 | – | – | – | – | – | – | – | -0.364
PACRGL (UniProt Q8N7B6) | 0.055 | – | – | – | -0.116 | – | – | – | – | –
MOB2 isoform 3 (UniProt Q70IA6) | – | – | -0.251 | – | – | – | 0.062 | -0.368 | – | 0.044
NOS1AP (UniProt O75052) | – | – | -0.27 | -0.302 | – | -0.225 | 0.312 | -0.186 | 0.59 | –
MT-ND2 (UniProt P03891) | – | 0.146 | -0.128 | 0.036 | – | – | -0.01 | – | – | 0.036
NMU (UniProt P48645) | – | -0.023 | – | 0.132 | – | 0.043 | – | 0.144 | -0.08 | 0.041
NUDT7 (UniProt P0C024) | 0.01 | – | – | – | -0.05 | – | – | 0.12 | – | 0.286
NA (UniProt J3KR12) | – | – | -0.292 | – | – | – | -0.108 | 0.427 | – | –
MORC2 (UniProt Q9Y6X9) | – | -0.193 | -0.118 | – | – | – | -0.066 | -0.151 | – | –
OAF (UniProt Q86UD1) | -0.089 | – | -0.188 | – | -0.029 | – | 0.019 | – | – | –
OSBPL2 (UniProt Q9H1P3) | – | – | -0.443 | – | – | – | 0.148 | – | – | –
NEU3 isoform 2 (UniProt Q9UQ49) | 0.112 | – | – | – | -0.071 | – | – | – | – | –
NA (UniProt B2RBV5) | 0.06 | – | -0.055 | – | 0.029 | 0.12 | 0.056 | -0.001 | -0.014 | 0.045
MRM2 (UniProt Q9UI43) | – | -0.202 | – | -0.211 | – | – | – | – | – | –
NCOA5 (UniProt Q9HCD5) | -0.101 | – | – | – | -0.011 | – | – | – | – | 0.023
NRGN (UniProt Q92686) | – | 0.144 | – | – | – | – | – | -0.215 | – | -0.231
OXR1 isoform 2 (UniProt Q8N573) | – | 0.054 | – | -0.046 | – | 0.013 | – | -0.096 | -0.053 | 0.01
MSANTD2 (UniProt Q6P1R3) | -0.041 | – | – | -0.065 | -0.184 | -0.124 | – | 0.004 | 0.16 | –
NKAP (UniProt Q8N5F7) | – | -0.043 | 0.027 | -0.028 | – | 0.099 | -0.132 | 0.111 | -0.144 | 0.019
OSBPL3 (UniProt Q9H4L5) | -0.079 | -0.43 | – | 0.106 | 0.077 | -0.077 | – | 0.307 | -0.072 | –
NDUFA7 (UniProt M0R0N0) | -0.307 | – | – | -0.344 | -0.063 | – | – | – | – | –
MOB3B (UniProt Q86TA1) | – | -0.082 | -0.288 | -0.021 | – | – | -0.023 | – | – | -0.049
OVCA2 (UniProt Q8WZ82) | – | -0.067 | 0.03 | – | – | -0.085 | 0.206 | – | 0.08 | 0.08
NASP isoform 2 (UniProt P49321) | – | – | 0.24 | – | – | – | -0.475 | – | – | –
NUDT6 (UniProt P53370) | – | – | 0.149 | 0.298 | – | 0.164 | -0.517 (active) | -0.097 | -0.385 | –
MMADHC (UniProt Q9H3L0) | – | 0.035 | 0.014 | 0.057 | – | 0.141 | 0.031 | – | 0.031 | 0.157
